Laboratory results reported in PubChem BioAssay (Tox21).
Inconclusive results are not listed. Where a call stands in place of a potency, no number is given. Active and inactive are the calls of the source. Calls come from the whole dose curve; as a rule, active = well fitted activation curve with a large enough effect in the repeat runs; inconclusive = weak or mixed curves; inactive = flat fitted curve, though single readings scatter.

Assay: A CellTox Green Cytotoxicity Assay to monitor cytotoxicity in HepG2 cells - 40 hour (AID 1224879); note: nearly all actives have a fitted effect of over 40% in size
Settings: CellTox Green fluorescence; series mostly up to 76.8 µM
Outline: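 Nonlytic assay: viable cells exclude the dye, so fluorescence scales with cell death. HepG2 at 600 cells/well, compounds added after 5 h, signal read across 40 h.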
Potency is the fitted concentration of half-maximal effect.

Question: For `CN(C)c1ccc(N(C)C)cc1`, which Potency is on record?
Answer: inactive

Question: For `CC(C)=CCOc1c2occc2cc2ccc(=O)oc12`, which Potency is on record?
Answer: inactive

Question: With `c1ccc(CN2CCNCC2)cc1` as the molecule, how does the Potency read?
Answer: inactive

Question: Which Potency does the source give for `O=C(CCl)c1ccc(Cl)cc1Cl` here?
Answer: 23.9 µM (active)

Question: With `COCCOCCO` as the molecule, how does the Potency read?
Answer: inactive

Question: Which Potency does the source give for `CC1(C)[C@H](C=C(Cl)Cl)[C@@H]1C(=O)O[C@@H](C#N)c1cccc(Oc2ccccc2)c1` here?
Answer: inactive

Question: With `CCC(C)(NC(=O)c1cc(Cl)c(C)c(Cl)c1)C(=O)CCl` (stereo not drawn) as the molecule, how does the Potency read?
Answer: 49.3 µM (active)

Question: For `CO/N=C(/C(=O)OC)c1ccccc1COc1ccccc1C`, which Potency is on record?
Answer: inactive
